Experiment [1] can be described thus: ATG_CRE_CIS: Attagene CIS-FACTORIAL HepG2 Assay for human cAMP Responsive Element (CRE) binding protein 3 (AID 2282926). As to conditions: HepG2 CRE cis-reporter, Attagene multiplexed mRNA; actives raise or lower the signal. The method in brief: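 Induced reporter mRNA from a CRE cis element, measured in HepG2 among many multiplexed units at 24 h. Detection used RT-PCR plus capillary electrophoresis of fluorescent fragments; DMSO served as negative control.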

Experiment [2] addresses CCAAT/enhancer-binding protein beta (Homo sapiens) (UniProt P17676). Put plainly: ATG_C_EBP_CIS: Attagene CIS-FACTORIAL HepG2 Assay for human CCAAT/Enhancer Binding Protein (C/EBP) beta (AID 2282927). The note with it: HepG2 Attagene cis-factorial transcription factor reporter; actives raise or lower the signal. The method in brief: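 Following a 24 h incubation with test chemical, transfected HepG2 cells yielded RNA whose reporter transcripts were quantified by RT-PCR and fluorescent capillary electrophoresis, with DMSO serving as baseline for bidirectional fitting.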

Experiment [3] can be described thus: ATG_CMV_CIS: Attagene CIS-FACTORIAL HepG2 Assay for human CMV (Internal Marker) (AID 2282928).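 Note: endpoint acts as a background internal control marker rather than a target.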 As to conditions: HepG2 CMV promoter reporter, transcription factor profiling; actives raise or lower the signal. The method in brief:
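24 h chemical treatment, HepG2 with transient multi-reporter transfection; RNA → oligo(dT) RT → PCR → 6-FAM extension → HpaI digest → CE fluorescence. Bidirectional fit, DMSO negative control.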

A short description of experiment [4]: ATG_DR4_LXR_CIS: Attagene CIS-FACTORIAL HepG2 Assay for human Liver X Receptor (LXR), DR4 submotif (AID 2282929). As to conditions: HepG2 Attagene DR4 cis-reporter, mRNA transcription; actives raise or lower the signal. The method in brief: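 HepG2, transient MRTU transfection, cis-element (DR4) promoter; 24 h compound exposure; total RNA → oligo(dT) RT → PCR → 6-FAM primer extension → HpaI cut → CE. Gain/loss vs DMSO, bidirectional fit.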

The nature of experiment [5]: ATG_AP_1_CIS: Attagene CIS-FACTORIAL HepG2 Assay for human Activator Protein 1 (AP-1) (AID 2282931). As to conditions: HepG2 Attagene cis-factorial AP-1 reporter mRNA; actives raise or lower the signal. The method in brief: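 Transient MRTU transfection of HepG2 → 24 h chemical treatment → RNA isolation, RT-PCR, 6-FAM labelling, HpaI digest → capillary electrophoresis. Fit: bidirectional, DMSO negative control.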

Experiment [6] can be described thus: ATG_AP_2_CIS: Attagene CIS-FACTORIAL HepG2 Assay for human Activator Protein 2 (AP-2) (AID 2282932). The note with it: HepG2 AP-2 cis-reporter, Attagene transcription factor profiling; actives raise or lower the signal. Summed up: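 Assay in transfected HepG2 with promoter-regulated reporters, 24 h incubation after dosing. Signal is reporter mRNA fluorescence (RT-PCR, capillary electrophoresis), analysed for both increases and decreases relative to DMSO controls.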

Experiment [7] can be described thus: ATG_BRE_CIS: Attagene CIS-FACTORIAL HepG2 Assay for human Bone Morphogenetic Protein (BMP) Response Element (BRE) (AID 2282933). As to conditions: HepG2 BMP response element reporter, Attagene transcription factor profiling; actives raise or lower the signal. Summed up:
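HepG2 cells transiently transfected with multiplexed cis-element reporter units were dosed with chemical for 24 h. Reporter mRNA was measured by RT-PCR with fluorescent labelling, HpaI digestion and capillary electrophoresis; bidirectional fitting relative to DMSO.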

Experiment [8] deals with Retinoic acid receptor alpha (Homo sapiens) (UniProt P10276). The experiment can be described thus: ATG_DR5_RAR_CIS: Attagene CIS-FACTORIAL HepG2 Assay for human Retinoic Acid Receptor Alpha (RARE), DR5 submotif (AID 2282934). The note with it: HepG2 Attagene cis-factorial RARE DR5 reporter, mRNA; actives raise or lower the signal. The method in brief: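 Endpoint fitted in both directions relative to DMSO as negative control. It reflects DR5 cis-element reporter mRNA induction in transiently transfected HepG2 cells, measured 24 h after dosing through RT-PCR and fluorescent capillary electrophoresis.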

The target in experiment [9] is Transcription factor E2F1 (Homo sapiens) (UniProt Q01094). Put plainly: ATG_E2F_CIS: Attagene CIS-FACTORIAL HepG2 Assay for human E2F Transcription Factor 1 (AID 2282935). The note with it: HepG2 Attagene cis-reporter, E2F reporter RNA transcripts; actives raise or lower the signal. The method in brief:
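In this cis-factorial format, endogenous factor activity drives transfected reporters in HepG2; transcripts collected at 24 h are quantified by fluorescence after RT-PCR and capillary separation.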

A short description of experiment [10]: ATG_E_Box_CIS: Attagene CIS-FACTORIAL HepG2 Assay for human Enhancer Box (E-box) (AID 2282936). The note with it: HepG2 E-box cis-reporter transcription, actives raise or lower the signal. The method in brief: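 Measured 24 h post-dosing in HepG2 cells transfected with multiple cis-regulated reporter units, signal being reporter mRNA induction detected by fluorescent RT-PCR with capillary electrophoresis; gain or loss fitted against DMSO.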

The nature of experiment [11]: ATG_M_61_CIS: Attagene CIS-FACTORIAL HepG2 Assay for M61 Transcription Factor (Internal Marker) (AID 2282937). The note with it: HepG2 Attagene CIS-FACTORIAL M61 internal marker reporter; actives raise or lower the signal. Summed up: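 Human liver HepG2, transient MRTU transfection (cis promoter elements), 24 h compound. Total RNA → oligo(dT) RT → PCR → FAM label → HpaI → CE. Internal background marker; bidirectional fitting, DMSO = baseline.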

Experiment [12] in a line: ATG_EGR_CIS: Attagene CIS-FACTORIAL HepG2 Assay for human Early Growth Response 1 (EGR1) (AID 2282938). The note with it: HepG2 Attagene CIS-FACTORIAL EGR reporter mRNA; actives raise or lower the signal. The method in brief:
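Transient transfection of human HepG2 with multiple cis-regulated reporter units, chemical exposure 24 h, total RNA isolated. Reverse transcription, PCR, fluorescent labelling and capillary electrophoresis quantify reporter transcripts; activity fitted bidirectionally against DMSO.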

Experiment [13] can be described thus: ATG_M_19_CIS: Attagene CIS-FACTORIAL HepG2 Assay for M19 Transcription Factor (Internal Marker) (AID 2282939). As to conditions: HepG2 Attagene CIS-FACTORIAL M19 internal marker reporter; actives raise or lower the signal. Summed up:
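HepG2 cells transiently transfected with cis-regulated multiple reporter transcription units were dosed for 24 h; reporter mRNA was quantified by RT-PCR, 6-FAM primer-extension labelling, HpaI digestion and capillary electrophoresis, with bidirectional fitting against DMSO baseline.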

Experiment [14] is described as follows: ATG_Ets_CIS: Attagene CIS-FACTORIAL HepG2 Assay for human Erythroblast Transformation Specific (ETS) (AID 2282941). The note with it: HepG2 ETS cis-reporter transcription, actives raise or lower the signal. Summed up:
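Cis-regulated reporter mRNA induction in HepG2 (transient transfection), 24 h exposure, RT-PCR plus capillary electrophoresis detection; DMSO serves as negative control and baseline.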

The target of experiment [15] is Hepatocyte nuclear factor 3-beta (Homo sapiens) (UniProt Q9Y261). Put plainly: ATG_FoxA2_CIS: Attagene CIS-FACTORIAL HepG2 Assay for human Forkhead box A2 (FOXA2) (AID 2282942). As to conditions: HepG2 cis-reporter transcription factor activity, 24 h; actives raise or lower the signal. Summed up: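 Transient MRTU transfection of HepG2 liver cells; 24 h treatment; total RNA → oligo(dT) RT → PCR → FAM primer extension → HpaI cut → CE. Bidirectional fit vs DMSO.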

A short description of experiment [16]: ATG_FoxO_CIS: Attagene CIS-FACTORIAL HepG2 Assay for human Forkhead box O (FoxO) (AID 2282943). The note with it: HepG2 Attagene cis-reporter, FoxO element, mRNA; actives raise or lower the signal. The method in brief:
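Values reflect reporter mRNA induction or loss in HepG2 cells 24 h post-dosing, fitted bidirectionally with DMSO as negative control and baseline. Detection used RT-PCR and fluorescence capillary electrophoresis.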

Experiment [17] can be described thus: ATG_GATA_CIS: Attagene CIS-FACTORIAL HepG2 Assay for human GATA Binding Protein (AID 2282944). The note with it: HepG2 GATA cis-element reporter, Attagene multiplex mRNA; actives raise or lower the signal. Summed up: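 HepG2 cells transiently transfected with multiplexed cis-element reporter units reflecting endogenous transcription factor activity; reporter mRNA measured after 24 h dosing by RT-PCR, 6-FAM labeling, HpaI digestion and capillary electrophoresis. Bidirectional fitting versus DMSO baseline.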

Experiment [18] in a line: ATG_GLI_CIS: Attagene CIS-FACTORIAL HepG2 Assay for human Zinc Finger Protein GLI1 (AID 2282945). The note with it: HepG2, Attagene cis-factorial reporter mRNA, GLI element; actives raise or lower the signal. The method in brief:
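HepG2 cells transiently transfected with cis-promoter multiplexed reporter units report endogenous transcription factor activity. After 24 h chemical exposure, reporter mRNA was quantified by RT-PCR, 6-FAM labelling, HpaI digestion and capillary electrophoresis, with bidirectional fitting against DMSO.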

The target of experiment [19] is Aryl hydrocarbon receptor (Homo sapiens) (UniProt P35869). Put plainly: ATG_Ahr_CIS: Attagene CIS-FACTORIAL HepG2 Assay for human Aryl Hydrocarbon Receptor (Ahr) (AID 2282930). As to conditions: HepG2 AhR cis-factorial reporter transcription; actives raise or lower the signal. Summed up: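 Values derive from bidirectional fitting against DMSO negative control. Underlying signal: cis-element reporter mRNA in transiently transfected HepG2, harvested 24 h post-dose and measured by RT-PCR plus capillary electrophoresis.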

For experiment [20], the target named is Bile acid receptor (Homo sapiens) (UniProt Q96RI1). Put plainly: ATG_IR1_CIS: Attagene CIS-FACTORIAL HepG2 Assay for human Nuclear Receptor Subfamily 1 Group H Member 4 (NR1H4), IR1 submotif (AID 2282946). The note with it: IR1 reporter transcription, actives raise or lower the signal. Summed up:
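Readout: reporter transcript levels by RT-PCR with fluorescent capillary electrophoresis, from HepG2 cells transiently transfected with multiplexed cis-regulated reporters and dosed 24 h. Gain- or loss-of-signal fitted versus DMSO negative control.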

Activity calls are given as the source filed them. Rule for the calls: active = hit-call score of the fitted dose curve at least 0.9, where 1 is the maximum; inactive = score below 0.9.

Chain of Aryl hydrocarbon receptor (Homo sapiens) (P35869 whole entry, looked up): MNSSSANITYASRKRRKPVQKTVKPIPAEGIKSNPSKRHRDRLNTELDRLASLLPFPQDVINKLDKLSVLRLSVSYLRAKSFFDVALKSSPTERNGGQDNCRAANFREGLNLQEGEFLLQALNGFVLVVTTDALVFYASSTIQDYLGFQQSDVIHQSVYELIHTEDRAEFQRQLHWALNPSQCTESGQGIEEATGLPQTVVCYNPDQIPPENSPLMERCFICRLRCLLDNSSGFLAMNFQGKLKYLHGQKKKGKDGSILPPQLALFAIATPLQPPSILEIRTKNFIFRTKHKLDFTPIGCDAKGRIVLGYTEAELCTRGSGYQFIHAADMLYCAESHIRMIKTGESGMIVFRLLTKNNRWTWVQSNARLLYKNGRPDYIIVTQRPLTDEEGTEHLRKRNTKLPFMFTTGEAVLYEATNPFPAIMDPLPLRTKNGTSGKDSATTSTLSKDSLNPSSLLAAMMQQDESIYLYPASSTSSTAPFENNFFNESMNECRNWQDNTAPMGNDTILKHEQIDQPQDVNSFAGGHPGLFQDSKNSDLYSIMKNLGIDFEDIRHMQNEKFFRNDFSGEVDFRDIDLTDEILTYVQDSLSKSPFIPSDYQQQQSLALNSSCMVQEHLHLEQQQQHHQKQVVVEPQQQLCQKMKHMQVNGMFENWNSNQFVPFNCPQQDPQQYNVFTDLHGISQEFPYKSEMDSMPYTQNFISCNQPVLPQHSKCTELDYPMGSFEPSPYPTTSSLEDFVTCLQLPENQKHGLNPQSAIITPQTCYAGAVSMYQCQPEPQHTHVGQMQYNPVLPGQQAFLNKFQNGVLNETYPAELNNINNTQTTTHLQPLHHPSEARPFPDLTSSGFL
Chain of Bile acid receptor (Homo sapiens) (Q96RI1 whole entry, looked up): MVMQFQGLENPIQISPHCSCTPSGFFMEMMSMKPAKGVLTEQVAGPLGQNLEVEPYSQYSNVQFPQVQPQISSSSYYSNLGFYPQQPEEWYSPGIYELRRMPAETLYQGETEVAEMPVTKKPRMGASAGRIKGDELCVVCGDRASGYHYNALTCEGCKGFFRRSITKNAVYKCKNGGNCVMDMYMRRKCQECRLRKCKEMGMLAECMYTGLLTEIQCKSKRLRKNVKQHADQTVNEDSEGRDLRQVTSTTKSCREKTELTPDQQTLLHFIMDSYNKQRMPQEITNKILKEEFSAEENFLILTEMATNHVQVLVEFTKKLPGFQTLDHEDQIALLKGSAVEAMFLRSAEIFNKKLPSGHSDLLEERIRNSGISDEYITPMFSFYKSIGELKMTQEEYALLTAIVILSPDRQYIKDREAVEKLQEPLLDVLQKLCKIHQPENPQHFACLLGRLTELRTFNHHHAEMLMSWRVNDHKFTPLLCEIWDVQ
Chain of Hepatocyte nuclear factor 3-beta (Homo sapiens) (Q9Y261 whole entry, looked up): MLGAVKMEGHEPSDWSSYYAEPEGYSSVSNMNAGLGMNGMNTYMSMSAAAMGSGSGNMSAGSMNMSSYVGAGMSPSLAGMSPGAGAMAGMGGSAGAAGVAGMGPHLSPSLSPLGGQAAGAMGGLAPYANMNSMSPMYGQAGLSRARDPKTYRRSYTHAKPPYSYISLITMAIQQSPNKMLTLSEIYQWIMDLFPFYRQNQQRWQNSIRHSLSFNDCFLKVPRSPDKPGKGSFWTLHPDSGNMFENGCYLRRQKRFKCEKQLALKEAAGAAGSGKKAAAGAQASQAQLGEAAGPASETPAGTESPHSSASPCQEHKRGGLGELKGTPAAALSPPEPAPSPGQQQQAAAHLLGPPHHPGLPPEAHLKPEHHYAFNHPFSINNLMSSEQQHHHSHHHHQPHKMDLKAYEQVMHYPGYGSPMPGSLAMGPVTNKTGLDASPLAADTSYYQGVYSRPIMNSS
Chain of Retinoic acid receptor alpha (Homo sapiens) (P10276 whole entry, looked up): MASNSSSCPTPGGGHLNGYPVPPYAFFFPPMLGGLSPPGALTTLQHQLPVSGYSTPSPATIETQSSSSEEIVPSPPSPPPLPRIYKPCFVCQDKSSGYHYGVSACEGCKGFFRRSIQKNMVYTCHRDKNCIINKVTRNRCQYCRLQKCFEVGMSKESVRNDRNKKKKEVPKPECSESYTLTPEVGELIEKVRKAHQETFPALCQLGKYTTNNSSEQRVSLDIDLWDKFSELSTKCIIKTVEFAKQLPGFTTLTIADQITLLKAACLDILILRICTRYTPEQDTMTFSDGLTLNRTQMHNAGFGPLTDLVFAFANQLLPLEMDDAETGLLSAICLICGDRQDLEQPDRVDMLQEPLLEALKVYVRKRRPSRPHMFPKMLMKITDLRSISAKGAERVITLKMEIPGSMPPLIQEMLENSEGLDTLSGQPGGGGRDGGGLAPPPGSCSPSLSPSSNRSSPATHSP
Chain of CCAAT/enhancer-binding protein beta (Homo sapiens) (P17676 whole entry, looked up): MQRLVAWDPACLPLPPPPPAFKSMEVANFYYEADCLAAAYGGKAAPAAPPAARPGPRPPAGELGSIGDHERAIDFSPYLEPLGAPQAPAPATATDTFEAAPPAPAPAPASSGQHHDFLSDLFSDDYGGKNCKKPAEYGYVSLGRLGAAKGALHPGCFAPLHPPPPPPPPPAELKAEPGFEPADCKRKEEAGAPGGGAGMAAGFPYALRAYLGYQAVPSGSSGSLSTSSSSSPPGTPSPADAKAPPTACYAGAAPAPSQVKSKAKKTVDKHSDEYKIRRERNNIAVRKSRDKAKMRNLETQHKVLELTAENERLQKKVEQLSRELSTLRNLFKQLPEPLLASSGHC
Chain of Transcription factor E2F1 (Homo sapiens) (Q01094 whole entry, looked up): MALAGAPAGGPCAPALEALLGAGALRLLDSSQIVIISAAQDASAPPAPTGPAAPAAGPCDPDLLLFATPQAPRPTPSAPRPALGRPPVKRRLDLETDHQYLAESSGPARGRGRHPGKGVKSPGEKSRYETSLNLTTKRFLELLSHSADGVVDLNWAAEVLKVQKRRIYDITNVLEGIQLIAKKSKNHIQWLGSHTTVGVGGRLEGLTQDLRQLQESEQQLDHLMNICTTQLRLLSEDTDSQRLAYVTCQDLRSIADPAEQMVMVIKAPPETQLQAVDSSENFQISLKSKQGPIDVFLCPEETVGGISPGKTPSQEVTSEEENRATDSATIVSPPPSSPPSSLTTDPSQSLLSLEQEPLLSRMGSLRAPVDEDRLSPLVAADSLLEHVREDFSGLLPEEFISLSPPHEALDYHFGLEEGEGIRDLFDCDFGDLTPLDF

With `C=C(C)CNCC`, the outcome in [1], in experiment [2], in experiment [3], in experiment [4], in experiment [5] and in [6] was inactive. For the same molecule, the outcome in experiment [7], in experiment [8], in experiment [9], in [10], in experiment [11] and in experiment [12] was inactive. In addition, the result in experiment [13], in experiment [14], in experiment [15], in [16], in experiment [17] and in experiment [18] was inactive.

As for `COCCOC(=O)c1ccccc1C(=O)OCCOC`, the molecule was classed as inactive in experiment [1], in experiment [2], in [3], in [4], in [5] and in [6]. Further, the result in [7], in [8], in experiment [9], in [10], in experiment [13] and in experiment [14] was inactive. The result in experiment [15], in experiment [16], in [17] and in experiment [18] was inactive.

Regarding `C[Si]1(C)O[Si](C)(C)O[Si](C)(C)O1`, the call in [1], in experiment [2], in [3], in experiment [19], in [5] and in experiment [6] was inactive. Besides, the outcome in experiment [7], in experiment [8], in experiment [10], in [12], in experiment [13] and in experiment [15] was inactive. The outcome in [16], in [17], in [18] and in experiment [20] was inactive.

Regarding `CCC(=O)O[C@@H]1C[C@H]2CC[C@]1(C)C2(C)C`, the molecule was classed as inactive in experiment [1], in experiment [2], in experiment [3], in [19], in experiment [5] and in [6]. Also, the molecule was classed as inactive in experiment [7], in experiment [8], in experiment [9], in [10], in [13] and in [14]. The molecule was called inactive in experiment [16], in experiment [17] and in [18].

Regarding `CN(C)c1cccc(O)c1`, the outcome in experiment [1], in experiment [2], in [3], in [5], in [7] and in experiment [8] was inactive. In addition, the result in experiment [10], in [11], in experiment [12], in experiment [13], in [14] and in [15] was inactive. Besides, the outcome in experiment [16] and in experiment [17] was inactive. For the same molecule, in [19], the AC50 is 7.57 µM (active).

With `C=C(C)[C@@H]1CC=C(C)C(=O)C1`, the result in [1], in [2], in [3], in experiment [4], in [5] and in [7] was inactive. Besides, the outcome in [9], in [10], in experiment [11], in experiment [12], in experiment [13] and in experiment [14] was inactive. Further, the result in [15], in experiment [16] and in experiment [18] was inactive.

On to `CCOC(=O)C(C#N)=C(c1ccccc1)c1ccccc1`, for which the AC50 in experiment [1] is 63 µM (active); in experiment [4] it was 29.6 µM (active); in experiment [5] it was 178 µM (active); in experiment [7], 125 µM (active); in experiment [12] it was 20 µM (active); in experiment [20], 100 µM (active). Besides, the result in experiment [2], in [3], in experiment [6], in [8], in experiment [9] and in [11] was inactive. For the same molecule, the outcome in experiment [13], in experiment [14], in experiment [15], in [16], in experiment [17] and in experiment [18] was inactive.

As for `CCCCCCC(C)(C)S`, the outcome in experiment [1], in [2], in experiment [3], in [4], in experiment [5] and in experiment [7] was inactive. The result in experiment [8], in experiment [9], in [10], in experiment [11], in [12] and in experiment [13] was inactive. Moreover, the molecule was called inactive in experiment [14], in [16], in [17], in experiment [18] and in experiment [20].

As usually defined, the AC50 is the concentration at which the activity in the assay is half-maximal.
